Test results taken from the supplement of paper PMC3545927.
Some of the results follow. The hit rate among all sequences tested is not known here.

Molecular target: furin, P09958
Test: furin cleavage Z-score vs untreated control; higher = more cleavage, active = 3.5 or more, inactive = 1 or less, 8 variable residues between constant flanks
Outline: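 The cleavage Z-score was derived for purified furin acting on 8-mer peptides held on magnetic beads and fused to a cDNA oligonucleotide. Digests lasted 7.5, 15 or 30 min at 1:10 enzyme:substrate in 50 mM HEPES pH 7.5 with CaCl2 and NaCl. Sequencing counts of released DNA, log-transformed against furin-free reactions, were lowess-adjusted and scaled by median absolute deviation.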

Chain of furin, P09958 (P09958 whole entry): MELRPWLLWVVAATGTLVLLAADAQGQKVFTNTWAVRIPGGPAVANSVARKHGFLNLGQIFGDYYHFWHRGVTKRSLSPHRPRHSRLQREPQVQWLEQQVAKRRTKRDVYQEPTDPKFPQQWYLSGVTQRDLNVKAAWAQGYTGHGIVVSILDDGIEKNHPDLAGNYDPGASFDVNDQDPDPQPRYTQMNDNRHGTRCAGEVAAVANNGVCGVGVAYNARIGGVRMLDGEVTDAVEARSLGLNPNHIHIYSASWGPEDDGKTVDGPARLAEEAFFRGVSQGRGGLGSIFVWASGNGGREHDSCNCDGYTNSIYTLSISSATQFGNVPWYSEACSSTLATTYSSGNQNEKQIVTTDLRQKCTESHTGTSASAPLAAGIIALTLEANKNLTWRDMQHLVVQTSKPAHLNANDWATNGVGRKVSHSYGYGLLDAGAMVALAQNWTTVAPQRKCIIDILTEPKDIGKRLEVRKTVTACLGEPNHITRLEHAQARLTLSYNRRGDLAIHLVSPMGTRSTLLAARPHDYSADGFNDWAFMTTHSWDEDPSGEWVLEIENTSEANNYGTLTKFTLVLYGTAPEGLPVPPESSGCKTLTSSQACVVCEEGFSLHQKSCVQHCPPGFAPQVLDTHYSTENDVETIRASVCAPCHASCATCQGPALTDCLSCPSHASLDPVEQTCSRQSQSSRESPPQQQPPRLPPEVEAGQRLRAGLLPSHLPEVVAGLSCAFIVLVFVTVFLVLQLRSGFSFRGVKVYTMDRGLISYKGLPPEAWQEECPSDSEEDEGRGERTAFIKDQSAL

| Sequence | furin cleavage Z-score (7.5 min) | furin cleavage Z-score (15 min) | furin cleavage Z-score (30 min) |
| --- | --- | --- | --- |
| CAMEECEQHLAGNASASA [HC33] | -0.264 (inactive) | 1.94 | 0.732 (inactive) |
| CAEDVTSTWVAGNASASA [HC2171] | 0.61 (inactive) | -0.472 (inactive) | 0.123 (inactive) |
| CAEHEVPCHRAGNASASA [HC2455] | 0.493 (inactive) | 1.57 | 2.02 |
| CAVAIKSLTEAGNASASA [HC1496] | 0.199 (inactive) | 0.138 (inactive) | 0.903 (inactive) |
| CARRARSAPAAGNASASA [FS-2368] | 10.3 (active) | 10.4 (active) | 8.53 (active) |
| CARRKKSGRGAGNASASA [FS-2777] | 0.0968 (inactive) | 0.171 (inactive) | 1.92 |
| CARRKKSLSEAGNASASA [FS-3050] | 4.99 (active) | 7.01 (active) | 7.62 (active) |
| CARRKKSAPAAGNASASA [FS-2514] | 4.51 (active) | 6.24 (active) | 5.54 (active) |
| CARRARGADAAGNASASA [FS-2512] | 2.72 | 3.57 (active) | 4.42 (active) |
| CARRARVTDAAGNASASA [FS-2513] | 0.594 (inactive) | 0.414 (inactive) | 0.64 (inactive) |
| CARRKKALEIAGNASASA [FS-2593] | 0.898 (inactive) | 1.66 | 1.58 |
| CAVTSPLTTSAGNASASA [HC1059] | -0.539 (inactive) | -0.0107 (inactive) | -0.218 (inactive) |
| CAEVVTSTEVAGNASASA [HC2232] | -0.0344 (inactive) | 0.123 (inactive) | -0.271 (inactive) |
| CALPCSFTTLAGNASASA [HC498] | 0.311 (inactive) | 0.0716 (inactive) | 0.261 (inactive) |
| CAETTTPCSGAGNASASA [HC1978] | 0.473 (inactive) | 0.124 (inactive) | -0.446 (inactive) |
| CAGHRMAWDMAGNASASA [HC318] | -0.464 (inactive) | -0.574 (inactive) | -0.169 (inactive) |
| CATGLTHIDAAGNASASA [HC942] | -0.972 (inactive) | -0.954 (inactive) | 0.105 (inactive) |
| CAERPCHRPSAGNASASA [HC2333] | 1.21 | -1.94 (inactive) | 1.34 |
| CAWICEVLSDAGNASASA [HC1152] | 0.155 (inactive) | 0.346 (inactive) | 0.769 (inactive) |
| CARRHIDLLVAGNASASA [HC290] | 1.11 | 0.566 (inactive) | 1.2 |
| CAEVFTSTWVAGNASASA [HC2187] | 0.575 (inactive) | -0.109 (inactive) | -0.829 (inactive) |

| Sequence | furin cleavage Z-score (7.5 min) | furin cleavage Z-score (15 min) | furin cleavage Z-score (30 min) |
| --- | --- | --- | --- |
| CAYIERSPRSAGNASASA [FS-520] | 1.05 | 2.95 | 3.61 (active) |
| CADKSRSPRSAGNASASA [FS-409] | 6.8 (active) | 6.47 (active) | 6.46 (active) |
| CAGSQLPCEPAGNASASA [HC1239] | -0.324 (inactive) | -2.36 (inactive) | 0.573 (inactive) |
| CANWAVRTKLAGNASASA [HC1634] | 1.9 | 0.613 (inactive) | -0.705 (inactive) |
| CAREKRRSADAGNASASA [FS-2915] | 2.47 | 1.11 | 0.11 (inactive) |
| CAREKRGGETAGNASASA [FS-2134] | -0.448 (inactive) | 0.845 (inactive) | 1.95 |
| CAREARVVSDAGNASASA [FS-2908] | -1.38 (inactive) | -0.98 (inactive) | -0.486 (inactive) |
| CAREKRAAEQAGNASASA [FS-1850] | 7.93 (active) | 9.37 (active) | 8.96 (active) |
| CAREKRAKIKAGNASASA [FS-2207] | -1.38 (inactive) | 0.0659 (inactive) | 0.59 (inactive) |
| CAREKKSNSPAGNASASA [FS-2006] | -0.648 (inactive) | -0.595 (inactive) | -1.15 (inactive) |
| CAQHLPYIEQAGNASASA [HC1017] | -0.597 (inactive) | -0.486 (inactive) | -0.755 (inactive) |
| CARFARMIEQAGNASASA [FS-2257] | 1.16 | 3.39 | 3.53 (active) |
| CARERRGREQAGNASASA [FS-1697] | 0.641 (inactive) | 1.84 | 1.15 |
| CAREKRSNSQAGNASASA [FS-2008] | 6.55 (active) | 8.6 (active) | 7.52 (active) |
| CAREKRSISDAGNASASA [FS-1889] | 9.34 (active) | 11.3 (active) | 8.9 (active) |
| CARAPRSSSQAGNASASA [FS-3147] | 1.17 | 1.52 | 0.934 (inactive) |
| CAVPCCSMSYAGNASASA [HC2019] | -0.257 (inactive) | 0.638 (inactive) | 1.91 |
| CAEQTTPCSGAGNASASA [HC1982] | -1.3 (inactive) | -0.293 (inactive) | 0.257 (inactive) |
| CASPLLLTTTAGNASASA [HC492] | -0.516 (inactive) | -0.474 (inactive) | -1.67 (inactive) |
| CAESVVCCSMAGNASASA [HC2137] | -0.35 (inactive) | -0.242 (inactive) | -0.275 (inactive) |
| CAEEEVPCHRAGNASASA [HC2452] | -0.0801 (inactive) | -0.749 (inactive) | -0.159 (inactive) |
